This passage reports growth results from PubChem BioAssay (NCI).

SMILES strings stand for the structures. Compounds without any hit were thinned out: in the full panel of roughly 83,000, 20% have a hit.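 A percent growth of 40 corresponds to 60% growth inhibition; 0 means no net growth; -100 means all cells died. Active threshold: below 10.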 A number with no mark means an inactive call. Calls of active or inactive are those of the source.

The first assay has as its system SF-539 CNS. Put plainly: NCI-60 one-dose screen, 48 h (100 = growth as untreated, 0 = no growth, -100 = all killed). Particulars: 10 µM.
As to `COCCOC(=O)c1ccc(C(C)C)cc1`, the growth is 99%.
Still for that read-out and setting: the figure for `CCCC(C)OCC(=O)O` (configuration not stated) is 102%; for `O=c1[nH][nH]c(=O)c2cc([N+](=O)[O-])ccc12` it is 108%; for `O=[N+]([O-])c1ccc(N=Nc2ccc(O)c3ccccc23)cc1` it is 75.4%.
Still for that read-out and setting: the figure for `CCCCCCCCO` is 97.4%; for `Cn1cnc2nc(Cl)nc(Cl)c21` it is 2.85% (active); for `OCC(O)C(O)C(O)C(O)/C=N/O` (configuration not stated) it is 106%.
Same read-out and setting: the figure for `O=C(O)COCC(=O)O` is 104%; for `Cc1ccc(S(=O)(=O)O)c(C)c1` it is 101%; for `NC(=S)N/N=C/c1ccc(N)cc1` it is 103%.
Regarding `O=c1[nH]nc(SC2CCCCC2)c(=O)[nH]1`, the growth was 99%.
`CC1CC(O)C2C3(C)CCCC2(COC3=O)C12CCC1(CCOC1=O)O2` (configuration not stated): the growth is 101%.
As for `CCOc1ccc(Br)cc1/C=N\N=C\c1cc(Br)ccc1OCC`, the growth was 101%.
Same read-out and setting: the figure for `S=C1CCCCCN1` is 96.8%.
`CC1CCCCN1C(=S)Nc1ccc(S(=O)(=O)N2CCCCC2)cc1` (configuration not stated): the growth was 96.9%.
Turning to `COc1cc(C2c3cc4c(cc3C3OC(=O)C2C3CO)OCO4)cc(OC)c1OC` (configuration not stated), the growth is -7.04% (active).
On the same count and under the same terms, the figure for `CCCCOC(=O)c1ccc(C(C)C)cc1` is 96.6%; for `NCCCN` it is 102%; for `O=C(O)CCCC(=O)O` it is 104%.
`COc1ccc(-c2cc3c(nn2)-c2ccccc2C3=O)cc1`: the growth was 82.1%.

The next assay deals with UACC-257 melanoma. The description is as above. The note with it: 10 µM.
Take `CCNc1nc2c(cnn2C)c(=O)[nH]1`: the growth was 115%.
Still for that read-out and setting: the figure for `O=[N+]([O-])c1cccc(N=Nc2ccc(O)cc2O)c1` is 72.5%.
Same read-out and setting: the figure for `CC(=O)/C(Cc1ccccc1)=N/O` is 89.5%; for `O=[N+]([O-])c1ccccc1N=Nc1ccc(O)cc1O` it is 103%; for `CCn1c(=O)n(C)c2c(=O)n(C)c(=O)n(C)c21` it is 99%.
With `O=P(O)(O)OCC(O)CO` (configuration not stated), the growth was 102%.
As for `CCCCCCCCCCC1CO1` (configuration not stated), the growth was 96.4%.
On the same count and under the same terms, the figure for `CC(=O)OCCO` is 102%; for `CC(=O)OCC(=O)[C@@]1(O)CC[C@H]2[C@@H]3CC[C@@H]4C[C@H](O)CC[C@]4(C)[C@H]3C(=O)C[C@@]21C` it is 101%; for `COc1cc2c3cc1Oc1c(OC)c(OC)cc4c1C(Cc1ccc(O)c(c1)Oc1ccc(cc1)CC3N(C)CC2)N(C)CC4` (configuration not stated) it is -62.2% (active).
As to `COc1cccc(/C=N/NC(=S)NC2CC3CCC2C3)c1O` (configuration not stated), the growth was 73.6%.
With `O=S(=O)(Cc1ccccc1)c1ccccc1`, the growth was 107%.
As to `COc1cc2nn(-c3ccccc3N)nc2cc1OC`, the growth was 107%.
As for `CC1C(=O)c2ccccc2CC1C(=O)O` (configuration not stated), the growth was 92.8%.
Still for that read-out and setting: the figure for `O=[N+]([O-])c1ccc(S(=O)(=O)NN=C2CCCCC2)cc1` is 95.6%.
Consider `CC(=O)c1ccc(N=C(C#N)C2=C(O)c3ccccc3C2=O)cc1`, for which the growth is 94.2%.
With `CC(=Nc1ccccc1)C1=C(O)C(Cc2cccc(F)c2)NC1=O` (configuration not stated), the growth was 40.6%.
On the same count and under the same terms, the figure for `CCOC(=O)c1ccc(NC(=S)P(=O)(c2ccccc2)c2ccccc2)cc1` is 108%; for `COCCOC(=O)c1ccc(C(C)C)cc1` it is 81%.
On the same count and under the same terms, the figure for `CCCC(C)OCC(=O)O` (configuration not stated) is 90.2%; for `O=c1[nH][nH]c(=O)c2cc([N+](=O)[O-])ccc12` it is 110%; for `O=[N+]([O-])c1ccc(N=Nc2ccc(O)c3ccccc23)cc1` it is 17%.
For `CCCCCCCCO`, the growth was 101%.
`Cn1cnc2nc(Cl)nc(Cl)c21`: the growth is 60%.
On the same count and under the same terms, the figure for `OCC(O)C(O)C(O)C(O)/C=N/O` (configuration not stated) is 62.3%.
Still for that read-out and setting: the figure for `O=C(O)COCC(=O)O` is 87.9%; for `Cc1ccc(S(=O)(=O)O)c(C)c1` it is 108%; for `NC(=S)N/N=C/c1ccc(N)cc1` it is 82.9%.
Still for that read-out and setting: the figure for `O=c1[nH]nc(SC2CCCCC2)c(=O)[nH]1` is 91.2%; for `CC1CC(O)C2C3(C)CCCC2(COC3=O)C12CCC1(CCOC1=O)O2` (configuration not stated) it is 114%.
For `CCOc1ccc(Br)cc1/C=N\N=C\c1cc(Br)ccc1OCC`, the growth is 92.7%.
On the same count and under the same terms, the figure for `S=C1CCCCCN1` is 97.8%; for `CC1CCCCN1C(=S)Nc1ccc(S(=O)(=O)N2CCCCC2)cc1` (configuration not stated) it is 105%.
On the same count and under the same terms, the figure for `COc1cc(C2c3cc4c(cc3C3OC(=O)C2C3CO)OCO4)cc(OC)c1OC` (configuration not stated) is 57%; for `CCCCOC(=O)c1ccc(C(C)C)cc1` it is 77.3%.
The same measure, in the same setting: the figure for `O=C(O)CCCC(=O)O` is 87.9%; for `COc1ccc(-c2cc3c(nn2)-c2ccccc2C3=O)cc1` it is 69.6%.
